# About 83,000 compounds went through this panel and 20% of them were active in at least one assay; those are over-represented in the sample as a whole.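 Step 1: grow cells in 96-well plates. Step 2: add test compound at a single concentration. Step 3: incubate 48 h. Step 4: record percent growth.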 A number with no mark means an inactive call. Activity calls are given as the source filed them. The calls were made as follows: active = growth percent below 10; inactive = the rest.
# Test system: MDA-MB-468 breast
# Assay: NCI-60 one-dose screen, 48 h (100 = growth as untreated, 0 = no growth, -100 = all killed)
# Conditions: 10 µM unless noted
row,Structure (SMILES),growth
1,COc1ccc(/C=C2/SC(=O)N(CC(=O)N3CCN(c4cc5c(cc4F)c(=O)c(C(=O)O)cn5C4CC4)CC3)C2=O)cc1,108%
2,NS(=O)(=O)c1ccc(C(=O)N/N=C(\CS(=O)(=O)c2ccccc2)c2cc3cc(Br)ccc3o2)cc1,78.9%
3,C=C(C)[C@@H]1CC[C@]2(C(=O)N3CCCNCC3)CC[C@]3(C)[C@H](CC[C@@H]4[C@@]5(C)CCC(=O)C(C)(C)[C@@H]5CC[C@]43C)[C@@H]12,90.8%
4,O=c1ccc2ccc(OCCN3CCCCC3)cc2o1,105%
5,CNS(=O)(=O)Oc1ccc(-c2ccc3occc3c2)cc1,91.7%
6,NS(=O)(=O)c1ccc(CCN2C(=O)/C(=C\c3ccc(Cl)cc3)C=C2c2ccc(Oc3ccccc3)cc2)cc1,76.7%
7,C[C@H](NC(=O)[C@@H](C)N)[C@H](Oc1ccc2c(cnn2-c2ccc(F)cc2)c1)c1ccc2c(c1)OCCO2,37.7%
8,COC1=CC(c2ccc[nH]2)=N/C1=C\c1[nH]c(C)c(CC(=O)OCc2ccccc2)c1CCC(=O)OCc1ccccc1,-31.2% (active)
9,CSc1nc(N)c(CNC(C)c2ccccc2)c(=O)n1C (configuration not stated),97.4%
10,Cc1ccc(Nc2ccc(Nc3ccc(C)cc3)c3c2C(=O)c2cccc(O)c2C3=O)cc1,83.3%
11,O=C(N/N=C/c1cc(Cl)ccc1O)c1ccccc1Nc1ccnc(C(F)(F)F)c1,12.8%
12,COc1cc(C2=Nc3c(N)nc(N)nc3NC(c3cccc(Nc4ccnc5cc(C(F)(F)F)ccc45)c3)C2)cc(OC)c1OC (configuration not stated),68.1%

# Reference: PubChem BioAssay (NCI)
